Test results reported in the supplement of paper PMC10849652.
About 7,900 targets were measured; listed, in parts, are those with a hit and a random draw of the rest. About 0.6% of all pairs of compound and target were hits. A number with no mark means an inactive call.

Key:
Test in all cases: log2 fold change, soluble protein after heating vs DMSO (PISA); higher = thermal stabilisation; K562 cells, 10 uM, 30 min; active = over 0.2 and 3.5 SD of the protein, either way, in both replicates (recomputed)
[1] = compound: C1=CC=C(C=C1)[C@H](COC2=CC3=C(C=C2)NC(=O)N3)NC(=O)C4=CC=CN(C4=O)CC5=CC(=C(C=C5)F)F
How it was run: (§1)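 Thermal stability values are relative to control samples and come from duplicates. They are expressed as log2 fold changes. For measurement, K562 cells (2×10^6 cells/mL) received 10 μM compound for 30 min, and aliquots were heated for 3 min over 48°C-58°C, pooled, and extracted at 4°C in PBS with 0.5% NP-40. Soluble protein, the supernatant after 21,000xg for 90 min, was quantified by TMTpro 16plex LC-MS/MS with equalised channel sums.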

[2] = compound: CC1=C(SC2=C1C(=N[C@H](C3=NN=C(N32)C)CC(=O)N)C4=CC=C(C=C4)Cl)C
How it was run: as §1

[3] = compound: CC1=C2C(=CC=C1)N=C(N(C2=O)C3=CC=CC=C3C)CN4C=NC5=C(N=CN=C54)N
How it was run: as §1

[4] = compound: Cc1sc2c(c1C)C(c1ccc(Cl)cc1)=N[C@@H](CC(=O)OC(C)(C)C)c1nnc(C)n1-2
How it was run: as §1

[5] = compound: c1ccc([C@@H]2C[C@H]2NC2CCNCC2)cc1
How it was run: as §1

UniProt P11310, sequence (P11310 whole entry, looked up): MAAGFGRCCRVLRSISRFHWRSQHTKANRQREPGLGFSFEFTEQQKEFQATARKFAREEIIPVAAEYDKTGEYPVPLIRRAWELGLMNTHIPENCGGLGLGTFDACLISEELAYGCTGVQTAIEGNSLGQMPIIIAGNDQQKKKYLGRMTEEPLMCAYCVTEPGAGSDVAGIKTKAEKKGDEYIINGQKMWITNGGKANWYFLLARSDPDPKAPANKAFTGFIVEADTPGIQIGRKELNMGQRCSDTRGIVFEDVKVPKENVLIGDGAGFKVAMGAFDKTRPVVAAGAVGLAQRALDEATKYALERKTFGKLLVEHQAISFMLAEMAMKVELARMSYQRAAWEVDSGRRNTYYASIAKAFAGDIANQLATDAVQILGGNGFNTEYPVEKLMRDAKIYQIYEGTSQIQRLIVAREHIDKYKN
UniProt P56385, sequence (P56385 whole entry, looked up): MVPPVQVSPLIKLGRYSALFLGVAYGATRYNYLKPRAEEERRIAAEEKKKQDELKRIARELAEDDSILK
UniProt Q9H7F0, sequence (Q9H7F0 whole entry, looked up): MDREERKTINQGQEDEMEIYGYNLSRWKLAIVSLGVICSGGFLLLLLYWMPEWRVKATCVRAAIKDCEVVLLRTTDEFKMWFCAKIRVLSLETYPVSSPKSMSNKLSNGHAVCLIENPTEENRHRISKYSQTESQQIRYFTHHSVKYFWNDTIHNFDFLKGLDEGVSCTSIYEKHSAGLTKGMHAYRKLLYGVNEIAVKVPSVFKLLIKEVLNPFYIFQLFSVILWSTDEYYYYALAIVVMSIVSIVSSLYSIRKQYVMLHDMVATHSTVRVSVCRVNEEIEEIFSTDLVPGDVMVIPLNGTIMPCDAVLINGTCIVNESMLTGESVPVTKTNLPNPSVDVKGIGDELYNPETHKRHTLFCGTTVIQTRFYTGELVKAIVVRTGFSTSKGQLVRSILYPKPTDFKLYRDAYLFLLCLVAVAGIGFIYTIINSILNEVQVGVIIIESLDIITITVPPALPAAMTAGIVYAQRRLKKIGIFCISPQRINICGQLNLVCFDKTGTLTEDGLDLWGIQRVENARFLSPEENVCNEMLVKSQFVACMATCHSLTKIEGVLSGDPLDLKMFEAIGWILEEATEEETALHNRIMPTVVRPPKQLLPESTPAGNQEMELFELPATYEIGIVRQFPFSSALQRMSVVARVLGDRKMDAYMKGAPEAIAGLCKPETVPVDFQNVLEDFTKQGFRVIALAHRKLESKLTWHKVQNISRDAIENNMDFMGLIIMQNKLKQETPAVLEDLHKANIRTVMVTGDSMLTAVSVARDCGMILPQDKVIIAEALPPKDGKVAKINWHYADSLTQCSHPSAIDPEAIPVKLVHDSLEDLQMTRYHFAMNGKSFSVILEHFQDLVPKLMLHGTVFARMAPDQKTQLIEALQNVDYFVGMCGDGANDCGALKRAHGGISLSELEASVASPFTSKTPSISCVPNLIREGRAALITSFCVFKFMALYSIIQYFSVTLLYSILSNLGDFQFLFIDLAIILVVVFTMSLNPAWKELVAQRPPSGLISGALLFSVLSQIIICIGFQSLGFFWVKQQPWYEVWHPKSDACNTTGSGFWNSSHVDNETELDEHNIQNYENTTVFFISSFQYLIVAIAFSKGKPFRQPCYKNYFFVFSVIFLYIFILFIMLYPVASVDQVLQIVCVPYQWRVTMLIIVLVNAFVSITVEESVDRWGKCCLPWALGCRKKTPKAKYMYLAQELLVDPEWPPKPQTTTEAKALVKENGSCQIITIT
UniProt Q7Z569, sequence (Q7Z569 whole entry, looked up): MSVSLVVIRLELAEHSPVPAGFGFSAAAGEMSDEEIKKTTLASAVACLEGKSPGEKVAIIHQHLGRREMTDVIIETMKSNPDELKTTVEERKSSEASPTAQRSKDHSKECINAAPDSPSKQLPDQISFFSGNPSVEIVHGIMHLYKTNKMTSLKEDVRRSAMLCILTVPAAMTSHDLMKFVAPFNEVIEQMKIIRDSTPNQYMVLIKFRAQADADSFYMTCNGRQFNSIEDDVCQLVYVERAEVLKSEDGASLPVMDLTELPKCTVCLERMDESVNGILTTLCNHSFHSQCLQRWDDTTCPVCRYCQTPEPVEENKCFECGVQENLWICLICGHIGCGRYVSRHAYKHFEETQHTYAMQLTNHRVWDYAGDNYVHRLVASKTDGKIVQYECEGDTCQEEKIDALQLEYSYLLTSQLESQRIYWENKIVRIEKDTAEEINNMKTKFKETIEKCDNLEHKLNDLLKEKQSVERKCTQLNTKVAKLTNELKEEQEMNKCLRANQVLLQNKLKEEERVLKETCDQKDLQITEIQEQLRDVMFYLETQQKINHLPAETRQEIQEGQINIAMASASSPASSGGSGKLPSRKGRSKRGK
UniProt Q9Y679, sequence (Q9Y679 whole entry, looked up): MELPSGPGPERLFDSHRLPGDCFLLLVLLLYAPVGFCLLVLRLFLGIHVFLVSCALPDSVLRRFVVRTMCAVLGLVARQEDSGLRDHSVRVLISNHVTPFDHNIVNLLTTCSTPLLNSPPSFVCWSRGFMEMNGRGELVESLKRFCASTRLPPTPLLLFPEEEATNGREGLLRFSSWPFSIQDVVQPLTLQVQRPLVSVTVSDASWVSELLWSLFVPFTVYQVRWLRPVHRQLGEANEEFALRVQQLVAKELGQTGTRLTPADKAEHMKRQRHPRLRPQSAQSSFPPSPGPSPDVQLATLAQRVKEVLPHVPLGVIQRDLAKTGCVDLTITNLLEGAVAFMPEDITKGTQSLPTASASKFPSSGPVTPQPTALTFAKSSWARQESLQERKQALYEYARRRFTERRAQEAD
UniProt Q9Y6D6, sequence (Q9Y6D6 whole entry, looked up): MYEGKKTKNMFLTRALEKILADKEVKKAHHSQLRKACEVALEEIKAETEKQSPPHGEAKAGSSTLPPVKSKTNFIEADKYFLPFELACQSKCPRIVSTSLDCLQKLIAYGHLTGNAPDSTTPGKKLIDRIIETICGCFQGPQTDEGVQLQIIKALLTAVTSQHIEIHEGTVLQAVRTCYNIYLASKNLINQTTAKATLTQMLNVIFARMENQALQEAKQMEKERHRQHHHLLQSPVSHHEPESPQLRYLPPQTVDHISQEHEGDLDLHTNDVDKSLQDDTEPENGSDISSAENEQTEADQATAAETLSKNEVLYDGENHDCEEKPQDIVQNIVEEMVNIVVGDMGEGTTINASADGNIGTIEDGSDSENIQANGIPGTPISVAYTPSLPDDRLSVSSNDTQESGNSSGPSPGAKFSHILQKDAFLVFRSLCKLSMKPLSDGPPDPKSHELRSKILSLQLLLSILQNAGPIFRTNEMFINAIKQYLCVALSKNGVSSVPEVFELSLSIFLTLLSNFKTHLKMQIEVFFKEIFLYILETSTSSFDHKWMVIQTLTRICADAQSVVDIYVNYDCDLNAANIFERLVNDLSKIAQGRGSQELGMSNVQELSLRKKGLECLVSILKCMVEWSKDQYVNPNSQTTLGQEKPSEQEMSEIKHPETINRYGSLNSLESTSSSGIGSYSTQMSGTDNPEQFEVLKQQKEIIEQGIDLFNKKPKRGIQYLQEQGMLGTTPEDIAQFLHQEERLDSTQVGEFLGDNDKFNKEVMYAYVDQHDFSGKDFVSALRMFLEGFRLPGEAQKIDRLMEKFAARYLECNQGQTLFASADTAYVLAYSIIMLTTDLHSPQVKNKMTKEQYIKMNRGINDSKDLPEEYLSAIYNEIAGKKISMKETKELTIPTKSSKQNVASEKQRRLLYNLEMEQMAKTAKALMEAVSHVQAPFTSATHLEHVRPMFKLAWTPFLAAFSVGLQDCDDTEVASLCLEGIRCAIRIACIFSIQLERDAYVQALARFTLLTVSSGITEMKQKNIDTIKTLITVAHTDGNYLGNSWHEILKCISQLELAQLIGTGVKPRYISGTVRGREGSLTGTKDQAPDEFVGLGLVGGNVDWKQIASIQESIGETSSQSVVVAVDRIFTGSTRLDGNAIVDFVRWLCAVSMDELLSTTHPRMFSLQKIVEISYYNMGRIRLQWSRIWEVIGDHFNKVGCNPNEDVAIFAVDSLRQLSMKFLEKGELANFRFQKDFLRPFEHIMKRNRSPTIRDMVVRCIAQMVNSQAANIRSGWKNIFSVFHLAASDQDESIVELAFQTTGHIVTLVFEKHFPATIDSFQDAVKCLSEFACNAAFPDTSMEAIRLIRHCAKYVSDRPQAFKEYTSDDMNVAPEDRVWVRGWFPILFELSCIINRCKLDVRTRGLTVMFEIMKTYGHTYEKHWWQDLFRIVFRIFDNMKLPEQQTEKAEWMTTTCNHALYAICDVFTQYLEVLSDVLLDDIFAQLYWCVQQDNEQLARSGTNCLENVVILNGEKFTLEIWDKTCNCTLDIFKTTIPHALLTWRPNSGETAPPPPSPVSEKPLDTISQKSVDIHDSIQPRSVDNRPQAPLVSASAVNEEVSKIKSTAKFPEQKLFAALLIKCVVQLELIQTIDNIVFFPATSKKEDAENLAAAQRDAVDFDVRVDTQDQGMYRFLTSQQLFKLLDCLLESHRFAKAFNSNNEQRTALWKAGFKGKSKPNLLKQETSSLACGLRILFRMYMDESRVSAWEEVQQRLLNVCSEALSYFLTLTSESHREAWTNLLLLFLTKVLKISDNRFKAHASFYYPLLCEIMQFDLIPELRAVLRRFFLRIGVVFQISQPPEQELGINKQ
UniProt Q9NX38, sequence (Q9NX38 whole entry, looked up): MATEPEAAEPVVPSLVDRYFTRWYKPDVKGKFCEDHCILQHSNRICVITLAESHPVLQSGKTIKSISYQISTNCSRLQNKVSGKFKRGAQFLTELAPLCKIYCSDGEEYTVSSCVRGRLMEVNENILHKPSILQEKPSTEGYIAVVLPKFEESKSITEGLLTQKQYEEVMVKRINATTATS

Row | Target | log2 fold change [1] | log2 fold change [2] | log2 fold change [3] | log2 fold change [4] | log2 fold change [5]
1 | AUP1 (UniProt Q9Y679) | -0.044 | 0.053 | 0.028 | -0.074 | -0.051
2 | ANK2 (UniProt Q01484) | -0.019 | 0.058 | 0.071 | 0.159 | 0.02
3 | ATP5ME (UniProt P56385) | 0.028 | 0.117 | 0.007 | -0.072 | 0.014
4 | ABITRAM (UniProt Q9NX38) | -0.037 | 0.145 | 0.032 | -0.044 | -0.016
5 | ACADM isoform 2 (UniProt P11310) | 0.007 | 0.024 | -0.015 | -0.016 | -0.031
6 | ARFGEF1 (UniProt Q9Y6D6) | -0.012 | 0.034 | 0.014 | -0.063 | -0.061
7 | ARRDC1 (UniProt Q8N5I2) | 0.005 | -0.462 (active) | -0.062 | -0.1 | -0.037
8 | ATP13A3 (UniProt Q9H7F0) | -0.038 | 0.008 | 0.016 | 0.018 | -0.101
9 | BRAP (UniProt Q7Z569) | -0.058 | 0.025 | 0.05 | 0.081 | 0
